An excerpt weighted towards active compounds, which were near 1.4% of everything screened.
uPA surface inh – blocks generation of uPA at the cell surface; cell surface uPA generation assay, qHTS; 330,000 tested, 0.31% active; Potency, µM (highest dose often 38.3 µM), usual class: inhibitors; active = well fitted inhibition curve with a large enough effect; inconclusive = small, poorly fitted or top-dose-only effect; inactive = no such curve, though single readings can be large or run the other way; tested in mouse RAW 264.7 cells; also: nearly all actives have a fitted effect of over 55% in size
S-ASM inh – blocks human secretory acid sphingomyelinase. AID 504937. P17405. Potency, µM (titrated, usually from 57.5 µM), hits mostly inhibitors. placental ASM, HMU-PC fluorogenic substrate, 60 min. 340,000 tested, 0.006% active
Target sequence (P17405 47-631 limits assumed): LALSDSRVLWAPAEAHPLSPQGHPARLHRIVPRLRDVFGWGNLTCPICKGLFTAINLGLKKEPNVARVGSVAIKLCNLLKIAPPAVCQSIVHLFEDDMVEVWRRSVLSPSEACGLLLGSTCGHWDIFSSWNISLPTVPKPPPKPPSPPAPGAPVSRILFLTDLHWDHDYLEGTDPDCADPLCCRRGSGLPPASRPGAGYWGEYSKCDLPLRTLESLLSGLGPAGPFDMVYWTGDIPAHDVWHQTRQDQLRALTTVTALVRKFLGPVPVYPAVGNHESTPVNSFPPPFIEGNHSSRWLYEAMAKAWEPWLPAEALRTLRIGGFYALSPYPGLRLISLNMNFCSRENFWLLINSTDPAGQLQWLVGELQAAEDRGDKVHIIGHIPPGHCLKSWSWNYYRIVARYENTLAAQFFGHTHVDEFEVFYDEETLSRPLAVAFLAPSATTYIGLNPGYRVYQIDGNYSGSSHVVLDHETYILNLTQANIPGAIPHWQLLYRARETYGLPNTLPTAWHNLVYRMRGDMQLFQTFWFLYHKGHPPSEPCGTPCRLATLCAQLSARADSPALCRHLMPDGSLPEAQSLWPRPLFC
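Human placenta-derived ASM preincubated with compound 10 min at room temperature, then reacted with 9 uM (final) fluorogenic HMU-PC substrate for 60 min at 37 C. Stop solution raises pH to 10; fluorescence read at Ex 386/Em 447 nm.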
KCNH2 WT inh – blocks the wildtype human KCNH2 potassium channel. AID 720551. U2OS, BacMam KCNH2, thallium flux FluxOr; stronger effect = lower value. 340,000 tested, 0.37% active. activity change, % at 1.84 µM;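 active = maximum activity change below -70%; inconclusive = maximum activity change between -70% and -50%; inactive = maximum activity change above -50%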
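U2OS cells were transduced with wild-type KCNH2 virus (2.03 x 10^8 / mL) for 4 h at room temperature, then cultured overnight at 37 C. Thallium flux was read with FluxOr dye. Rate constants were normalized to DMSO controls.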
KCNH2 3.1 block – blocks the human KCNH2 3.1 channel isoform | U2OS KCNH2 3.1, thallium flux FluxOr; stronger effect = lower value | activity change, % (tested at about 1.8 µM) | 340,000 tested, 0.95% active;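 active = maximum activity change below -70%; inconclusive = maximum activity change from -70% to -50%; inactive = maximum activity change above -50%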;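 also: thallium influx rate constant from kinetic fluorescence after stimulation buffer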
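FluxOr-based Tl+ influx in U2OS cells transduced with KCNH2 3.1 virus; rate constants normalized to DMSO controls.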
p53 reactivation – restores transcriptional activity of mutant p53; H1299 p53-A138V BP100-luciferase reporter, luminescence, 24 h; Potency, µM (doses to about 92.2 µM), actives largely listed as activators; 320,000 tested, 0.063% active; AID 504706; also: nearly all actives have a fitted effect of over 45% in size
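H1299 (p53-null), stable ts p53-A138V + BP100-Luc; 1000 cells/well, Opti-MEM/10% FBS; cpd 4 pt, 1:5; 24 h, 37 deg C, 5% CO2; detection reagent 10 min RT; luminescence.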
MmCpn inh – blocks the Methanococcus maripaludis chaperonin Mm-Cpn | purified Mm-Cpn ATPase, ADP Transcreener TR-FRET | Potency, µM (highest dose often 76.9 µM), actives largely listed as inhibitors | 330,000 tested, 0.031% active | AID 504842; also: nearly all actives have a fitted effect of over 80% in size
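ATPase turnover read by TR-FRET ADP competition (Eu cryptate antibody/ADP-d2, 665/590 nm): 10uM ATP final, 25nM Mm-CPN final, 30 min 37degC after 10-min compound preincubation, pH 7.4 Tris/KCl/MgCl2/DTT buffer.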
Of the large screens only hits and unclear results are named; the others gave an inactive call; ! = not confirmed by another sample. Unless noted, calls follow the shape of the dose curve; as a rule, active = well fitted curve in the direction sought with a large enough effect; inconclusive = small, poorly fitted or top-dose-only effect, or another doubt; inactive = no such curve, though single readings can be large; an effect the other way counts as inactive or inconclusive.

Cc1ccccc1C(=O)Nc1ccnn1C1CCN(C(C)Cc2ccccc2F)CC1 (stereo not given)	KCNH2 3.1 block -76
CC(C)(C)OC(=O)C[C@@H]1C/C=C\C[C@H](CC(=O)N[C@H](CO)Cc2ccccc2)C(=O)N[C@@H](Cc2c[nH]c3ccccc23)COC1=O	none
Cc1ccc(/C(N)=N/OC(=O)c2ccco2)cc1	p53 reactivation 18µM
COc1ccc2nc(SCC(=O)NC3CCCCC3C)[nH]c2c1 (stereo not given)	uPA surface inh 8.9µM
CCOC(=O)c1[nH]c2ccc(F)cc2c1NC(=O)CN1CCN(C/C=C/c2ccccc2)CC1	KCNH2 WT inh -90, KCNH2 3.1 block inconclusive
CN(C(=O)c1cccc(NC(=O)Cc2ccc(NC(=O)C3CCCN(C(=O)C4CCC4)C3)cc2)c1)C1CCC1 (stereo not given)	none (no result: p53 reactivation, MmCpn inh)
c1coc(C2Nc3ccccc3C3OCCC23)c1 (stereo not given)	none
CCOC(=O)/C(=C\c1ccc(Cl)cc1)c1nc2sc(C)c(C)c2c(=O)[nH]1	none
Cc1cc(C(=O)COC(=O)c2cccnc2Cl)c(C)n1CC1CCCO1 (stereo not given)	uPA surface inh 1.6µM
Cc1cc(N2CCN(S(=O)(=O)c3ccccc3)CC2)c2ccccc2n1	KCNH2 WT inh -109
COc1cccc(CN2CCN(C(c3ccccc3)c3ccccc3)CC2)c1O	KCNH2 3.1 block -74
CCOC(=O)/C(=C\c1ccc(OC(F)F)cc1)C1=Nn2c(nnc2-c2ccc(Cl)cc2)SC1	KCNH2 WT inh -77.7, KCNH2 3.1 block -70.3
O=C1CCN(CCc2ccccc2)CCN1[C@H](CSc1ccccc1)Cc1ccccc1	uPA surface inh inconclusive, KCNH2 WT inh -141, KCNH2 3.1 block -103
CC(C)(C)c1ccc(OCC(O)CN2CCc3ccccc3C2)cc1 (stereo not given)	none (no result: p53 reactivation, MmCpn inh)
Cc1ccc(OCc2nc(-c3ccc(Cl)cc3)n[nH]2)cc1	KCNH2 WT inh -74 (no result: uPA surface inh)
COc1ccccc1OCC(O)Cn1c(=N)n(Cc2ccccc2)c2ccccc21 (stereo not given)	KCNH2 3.1 block -89.1
Cn1nc(-c2ccc(Cl)cc2)c2cc(C(=O)N3CCN(c4ccccc4)CC3)sc21	none
COC(=O)[C@@]1(Cc2ccc(OC)cc2)[C@@H]2C(=CC(=O)[C@H]2CC(=O)C(=O)N2CCCC2)CN1C(=O)c1ccccc1	uPA surface inh 8.9µM
CCOC(=O)c1c(S(=O)(=O)N2CCCC(C(=O)Nc3ccc(C)cn3)C2)c(C)n(C)c1C (stereo not given)	none
O=C(CC1S/C(=N\S(=O)(=O)c2ccccc2)N(c2ccccc2)C1=O)Nc1ccc(F)cc1 (stereo not given)	KCNH2 3.1 block -80
C[C@H](NC(=O)[C@H](Cc1ccccc1)n1c(=O)[nH]c2ccccc2c1=O)C(=O)N1CCC(C(=O)O)CC1	uPA surface inh 4.5µM
C[C@@H]1CN([C@@H](C)CO)C(=O)c2cc(NC(=O)C3CCCCC3)ccc2O[C@@H](C)CCCCO[C@H]1CN(C)S(=O)(=O)c1ccc(Cl)cc1	none (no result: uPA surface inh, S-ASM inh, p53 reactivation, MmCpn inh)
CCC(=O)c1ccc(OCC(O)CN(CCc2ccccc2)Cc2ccccc2)cc1 (stereo not given)	KCNH2 3.1 block -70.2
COC(=O)c1[nH]c2ccccc2c1NC(=O)CN1CC(C)OC(C)C1 (stereo not given)	none
Cc1ccc(SC[C@H](Cc2ccccc2)N2CCN(C)CCC2=O)cc1	KCNH2 3.1 block inconclusive
c1ccc(CCc2cc3ccccc3[nH]2)cc1	none
CCC1(c2ccc(C)cc2)NC(=O)N(C(C)C(=O)Nc2ccc(N3CCOCC3)cc2)C1=O (stereo not given)	none
Cc1[nH]c2ccc(C(=O)N3CCN(c4ccccc4Cl)CC3)cc2c1C	KCNH2 WT inh -78.4
Cc1noc(C)c1NC(=O)Nc1ccc2c(c1)CC(=O)N([C@@H](C)CO)C[C@@H](C)[C@@H](CN(C)C(=O)Nc1cccc3ccccc13)O2	none
COc1ccc(C(=O)NC2CC2)cc1OC1CCN(Cc2ccc(F)cc2)CC1	KCNH2 WT inh inconclusive, KCNH2 3.1 block inconclusive
c1ccc(OCCN2CCN(C(c3ccccc3)c3ccccc3)CC2)cc1	KCNH2 3.1 block -96, p53 reactivation inconclusive
COc1ccc(/C=N\NC(=O)c2ccccc2)cc1COc1ccc(F)cc1	uPA surface inh inconclusive
C#CCOCCOCCOCCNc1nc(N2CCN(C(=O)C([C@@H](C)O)n3cc([C@@H](N)CCCCN)nn3)CC2)nc(N2CCN(C(=O)[C@H](CCCCN)n3cc([C@@H](N)CC(N)=O)nn3)CC2)n1 (stereo not given in full)	none (no result: KCNH2 WT inh, KCNH2 3.1 block)
CC(=O)c1ccc(OCC(O)CN2CCN(Cc3ccccc3)CC2)cc1 (stereo not given)	none
Cn1cccc1CN1CCC[C@]2(N[C@H](c3ccc(C(F)(F)F)cc3)[C@@H]3C(=O)N(Cc4ccccc4)C(=O)[C@@H]32)C1=O	none (no result: uPA surface inh, S-ASM inh, p53 reactivation, MmCpn inh)
Cc1oc(-c2ccccc2Cl)nc1CN1CCCC1c1ccc(F)cc1 (stereo not given)	none
COC(=O)C1=C(C)N(Cc2ccccc2)C(=NCCc2cccnc2)N[C@H]1c1ccc(Br)cc1	uPA surface inh inconclusive, KCNH2 3.1 block -89.2
O=C(O)c1cc2c(cc1NC(=O)c1ccccc1OC(F)F)OCCCO2	none
CC(=O)c1ccc2noc(-c3cccc(F)c3)c2c1	KCNH2 3.1 block -82.8
CC(NC(=O)COC(=O)c1cn(-c2ccccc2)nc1-c1cccs1)c1ccccc1 (stereo not given)	MmCpn inh 50.1µM (no result: uPA surface inh)
Cc1cccc(C)c1NC(=O)CN1C(=O)C2CC=CCC2C1=O (stereo not given)	none
COc1ccccc1/C=C/CN1CCC(Oc2cc(C(=O)NC3CC3)ccc2OC)CC1	KCNH2 WT inh -120, KCNH2 3.1 block -101
O=C(CSc1ccc(Br)cc1)NCC(c1ccco1)N1CCCCC1 (stereo not given)	none
O=C(COc1ccc(/C=N/NS(=O)(=O)c2ccccc2)cc1)N1CCOCC1	none
Cc1cccc([C@@H](NC(=O)OC(C)(C)C)C(=O)OC(C)(C)C)c1	none
C=CCn1c(=N)n(CC(O)COc2ccccc2OC)c2ccccc21 (stereo not given)	p53 reactivation inconclusive
CC[n+]1c(/C=C2\C=C(C)CC(C)(C)C2)sc2ccccc21	none
CCCSc1nnc(Cc2cc(=O)[nH]c(=O)[nH]2)n1-c1cc(C)ccc1C	KCNH2 WT inh -89
O=C(CCCc1c[nH]c2ccccc12)NCCc1c[nH]c2ccccc12	none
COc1ccc(-c2csc(Nc3ncccc3C)n2)cc1	p53 reactivation 45µM, MmCpn inh inconclusive
Nc1nc(SCC(=O)c2c(N)n(Cc3ccccc3)c(=O)[nH]c2=O)n[nH]1	KCNH2 WT inh -105
O=C(COc1ccc(Cl)cc1)N1CCN(c2ccc([N+](=O)[O-])c(N3CCOCC3)c2)CC1	S-ASM inh inconclusive, KCNH2 3.1 block -81.1
Cc1csc2c(=O)sc(NC(=O)c3ccc(F)cc3)nc12	none
CC1CC(C)CN(c2ccc(-n3cnnn3)cc2[N+](=O)[O-])C1 (stereo not given)	none
CCS(=O)(=O)C1=NN2C(=N)/C(=C\c3ccc(OS(=O)(=O)c4ccccc4)cc3)C(=O)N=C2S1	S-ASM inh inconclusive

Compound activity from PubChem BioAssay.
